# About 160 (5.9%) of roughly 2,700 compounds showed an effect of 50% or more. The sample holds strong results, similar compounds and a random draw of the others, so the mix is not that of the screen.
# Biological target: Nonstructural protein 3 (Zika virus) (UniProt A0A024AXB9)
# [1] = PRVABC59, Concentration 50.0 uM, Number of replicates 1.0
# Nonstructural protein 3 (Zika virus), sequence (A0A024AXB9 as listed by the source): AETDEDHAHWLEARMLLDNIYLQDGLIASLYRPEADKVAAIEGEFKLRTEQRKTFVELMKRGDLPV
smiles,measurement,setting,value
NCc1cccc(NC(=O)C2CN(C(=O)OCc3ccccc3)C2)c1,inhibition,"PRVABC59, Concentration 49.5 uM, Number of replicates 2.0, Standard deviation 0.7047125451631892 %",1.12%
same,inhibition,"PRVABC59, Concentration 99.01 uM, Number of replicates 2.0, Standard deviation 1.0691153353532887 %",3.88%
same,inhibition,"PRVABC59, Concentration 198.0 uM, Number of replicates 2.0, Standard deviation 0.2800776094724739 %",10.1%
O=Cc1ccc(N2CCC(C(=O)NCCNC(=O)c3ccccc3Cl)CC2)cc1,inhibition,[1],20.1%
CC(=O)N[C@@H](CCCCN)C(=O)Nc1cccc2c(CO)cc(C)nc12,inhibition,"PRVABC59, Concentration 49.95 uM, Number of replicates 2.0, Standard deviation 2.062511665720634 %",70.2%
same,inhibition,"PRVABC59, Concentration 99.9 uM, Number of replicates 2.0, Standard deviation 0.26572610179233236 %",93.5%
Cc1cc(CO)c2cccc(C[C@H](NC(=O)Cc3cccc(CN)c3)C(=O)O)c2n1,inhibition,"PRVABC59, Concentration 49.95 uM, Number of replicates 2.0, Standard deviation 1.661005908968333 %",-1.72%
same,inhibition,"PRVABC59, Concentration 99.9 uM, Number of replicates 2.0, Standard deviation 1.2746087015891263 %",6.96%
CC(=O)N[C@@H](CCCN)C(=O)Nc1ccccc1Cc1cccc2c(CO)cc(C)nc12,inhibition,"PRVABC59, Concentration 49.95 uM, Number of replicates 2.0, Standard deviation 1.2164295290794762 %",11.2%
same,inhibition,"PRVABC59, Concentration 99.9 uM, Number of replicates 2.0, Standard deviation 0.5089666913167087 %",30.6%
CC(=O)N[C@@H](Cc1ccc(CN)cc1)C(=O)Nc1cccc2c(CO)cc(C)nc12,inhibition,"PRVABC59, Concentration 49.95 uM, Number of replicates 2.0, Standard deviation 1.5120886598590335 %",62.5%
same,inhibition,"PRVABC59, Concentration 99.9 uM, Number of replicates 2.0, Standard deviation 0.31634008358167093 %",95.8%
CC(=O)N[C@@H](CCCCN)C(=O)Nc1ccccc1Cc1cccc2c(CO)cc(C)nc12,inhibition,"PRVABC59, Concentration 49.95 uM, Number of replicates 2.0, Standard deviation 1.4556435772845158 %",-3.65%
same,inhibition,"PRVABC59, Concentration 99.9 uM, Number of replicates 2.0, Standard deviation 0.5191459981690598 %",11.6%
CC(=O)N[C@@H](CCCN)C(=O)Nc1cccc2c(CO)cc(C)nc12,inhibition,"PRVABC59, Concentration 49.95 uM, Number of replicates 2.0, Standard deviation 2.340889239911572 %",9.01%
same,inhibition,"PRVABC59, Concentration 99.9 uM, Number of replicates 2.0, Standard deviation 2.049858170273299 %",41.2%
Cn1cc(CNC(=O)c2ccccc2[C@@H]2CCCNC2)cn1,inhibition,"PRVABC59, Concentration 49.5 uM, Number of replicates 2.0, Standard deviation 1.3820269413959925 %",-1.82%
same,inhibition,"PRVABC59, Concentration 99.01 uM, Number of replicates 2.0, Standard deviation 1.129463511127855 %",-0.227%
same,inhibition,"PRVABC59, Concentration 198.0 uM, Number of replicates 2.0, Standard deviation 0.6425212666298173 %",0.6%
O=Cc1ccc(N2CCC(C(=O)NCCc3cc(F)cc(F)c3)CC2)cc1,inhibition,[1],19.3%
N#Cc1cccc(NC(=O)c2cccc(OCc3c(Cl)cccc3Cl)c2)c1,inhibition,"PRVABC59, Concentration 49.5 uM, Number of replicates 2.0, Standard deviation 1.7651619405536074 %",6.21%
same,inhibition,"PRVABC59, Concentration 99.01 uM, Number of replicates 2.0, Standard deviation 1.834624667346594 %",10%
same,inhibition,"PRVABC59, Concentration 198.0 uM, Number of replicates 2.0, Standard deviation 2.6293560952864428 %",8.42%
O=C(NCc1ccccc1Oc1ccccc1)c1cc(Cl)ccc1NS(=O)(=O)c1ccc(Oc2ccccc2Cl)cc1,inhibition,"PRVABC59, Concentration 15.0 uM, Number of replicates 1.0",15.7%
O=Cc1ccc(N2CCC(C(=O)NCCN3C(=O)CSC3=O)CC2)cc1,inhibition,[1],24.5%
Cc1cc(CO)c2cccc(NC(=O)CC3CNC3)c2n1,inhibition,"PRVABC59, Concentration 49.95 uM, Number of replicates 2.0, Standard deviation 1.5957700474656553 %",-6.72%
same,inhibition,"PRVABC59, Concentration 99.9 uM, Number of replicates 2.0, Standard deviation 1.1039918524960535 %",-6.98%
Cc1cc(CO)c2cccc(Cc3cccc(NC(=O)CCC4CCNCC4)c3)c2n1,inhibition,"PRVABC59, Concentration 49.95 uM, Number of replicates 2.0, Standard deviation 0.07125447361688171 %",70.2%
same,inhibition,"PRVABC59, Concentration 99.9 uM, Number of replicates 2.0, Standard deviation 0.2799306012648679 %",94.6%
Cc1cc(CO)c2cccc(Cc3cccc(NC(=O)Cc4c(C)c5c(=O)[nH]n(C)c5[nH]c4=O)c3)c2n1,inhibition,"PRVABC59, Concentration 49.95 uM, Number of replicates 2.0, Standard deviation 0.9685022100006885 %",29.7%
same,inhibition,"PRVABC59, Concentration 99.9 uM, Number of replicates 2.0, Standard deviation 0.32116033435216484 %",54.1%
Cc1cc(CO)c2cccc(NCC3CCNCC3)c2n1,inhibition,"PRVABC59, Concentration 99.9 uM, Number of replicates 2.0, Standard deviation 2.951218090372617 %",-5.37%
Cc1cc(CO)c2cccc(Cc3cccc(NC(=O)C[C@H]4CCCN4)c3)c2n1,inhibition,"PRVABC59, Concentration 49.95 uM, Number of replicates 2.0, Standard deviation 0.1706171862678608 %",-9.82%
Cc1cc(CO)c2cccc(Cc3ccccc3NC(=O)CCC3CCNCC3)c2n1,inhibition,"PRVABC59, Concentration 49.95 uM, Number of replicates 2.0, Standard deviation 0.020358613704702253 %",4.96%
same,inhibition,"PRVABC59, Concentration 99.9 uM, Number of replicates 2.0, Standard deviation 1.9188023762412802 %",26.8%
Cc1cc(CO)c2cccc(NC(=O)Cc3c(C)c4c(=O)[nH]n(C)c4[nH]c3=O)c2n1,inhibition,"PRVABC59, Concentration 49.95 uM, Number of replicates 2.0, Standard deviation 0.16559867672197162 %",15%
same,inhibition,"PRVABC59, Concentration 99.9 uM, Number of replicates 2.0, Standard deviation 1.570678848435362 %",29.8%
Cc1cc(CO)c2cccc(NC(=O)C[C@H]3CCCN3)c2n1,inhibition,"PRVABC59, Concentration 49.95 uM, Number of replicates 2.0, Standard deviation 2.649580260544395 %",3.54%
same,inhibition,"PRVABC59, Concentration 99.9 uM, Number of replicates 2.0, Standard deviation 2.639543831508496 %",13.9%
Cc1cc(CO)c2cccc(Cc3cccc(NC(=O)CNC4CC4)c3)c2n1,inhibition,"PRVABC59, Concentration 49.95 uM, Number of replicates 2.0, Standard deviation 2.20382385319093 %",-2.08%
same,inhibition,"PRVABC59, Concentration 99.9 uM, Number of replicates 2.0, Standard deviation 2.3107066172874657 %",1.16%
Cc1cc(CO)c2cccc(Cc3ccccc3NC(=O)Cc3c(C)c4c(=O)[nH]n(C)c4[nH]c3=O)c2n1,inhibition,"PRVABC59, Concentration 49.95 uM, Number of replicates 2.0, Standard deviation 2.3870518401485845 %",19.5%
same,inhibition,"PRVABC59, Concentration 99.9 uM, Number of replicates 2.0, Standard deviation 1.6185118125725577 %",39.4%
Cc1cc(CO)c2cccc(NC(=O)CCC3CCNCC3)c2n1,inhibition,"PRVABC59, Concentration 49.95 uM, Number of replicates 2.0, Standard deviation 0.05519955890732387 %",98.6%
same,inhibition,"PRVABC59, Concentration 99.9 uM, Number of replicates 2.0, Standard deviation 0.045159842417240824 %",96.7%
Cc1cc(CO)c2cccc(NC(=O)CC3CCNCC3)c2n1,inhibition,"PRVABC59, Concentration 49.95 uM, Number of replicates 2.0, Standard deviation 2.2586421938534733 %",41.5%
same,inhibition,"PRVABC59, Concentration 99.9 uM, Number of replicates 2.0, Standard deviation 1.48045087514324 %",81%

# Reference: ChEMBL document CHEMBL5606458, “ASAP - ZIKV NS2B-NS3 protease fluorescence single point” (2024)
